According to PubChem BioAssay AID493221 (Johns Hopkins Ion Channel Center, 2011):
Screen size: about 2,400 compounds; about 1,700 (71%) were called active.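 The calls were made as follows: active = choline transporter activity left, mean of duplicates at 10 µM, below buffer-only control mean minus 3 SD; inactive = the rest.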 The set was probably picked from earlier hits. Only a sample is shown.

What follows are molecules tested against High affinity choline transporter 1 (Homo sapiens) (UniProt Q9GZV3) (assay: CHT inhibitors, confirmation, cell-based, membrane potential dye, duplicate (AID 493221)). Details: CHT-expressing cells, at 10 µM, LV-to-AA substituted CHT, HEK293 cells.
Sequence of High affinity choline transporter 1 (Homo sapiens) (Q9GZV3 whole entry, looked up): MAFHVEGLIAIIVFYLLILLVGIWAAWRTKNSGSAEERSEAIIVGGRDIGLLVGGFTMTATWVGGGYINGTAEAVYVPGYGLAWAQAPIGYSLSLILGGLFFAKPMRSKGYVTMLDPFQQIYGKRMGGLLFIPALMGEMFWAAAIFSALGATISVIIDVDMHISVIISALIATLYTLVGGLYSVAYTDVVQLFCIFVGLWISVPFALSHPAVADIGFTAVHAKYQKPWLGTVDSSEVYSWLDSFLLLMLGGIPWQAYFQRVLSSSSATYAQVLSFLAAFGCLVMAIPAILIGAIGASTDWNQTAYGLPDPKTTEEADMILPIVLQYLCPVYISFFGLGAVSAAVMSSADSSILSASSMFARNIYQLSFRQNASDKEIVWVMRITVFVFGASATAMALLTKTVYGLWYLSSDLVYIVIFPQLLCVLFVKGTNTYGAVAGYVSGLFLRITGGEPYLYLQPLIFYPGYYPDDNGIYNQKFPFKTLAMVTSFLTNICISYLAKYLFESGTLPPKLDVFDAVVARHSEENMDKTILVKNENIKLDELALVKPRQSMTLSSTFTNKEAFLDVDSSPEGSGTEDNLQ
With `Cc1nc2ccccn2c1P(=S)(N1CCCCC1)N1CCCCC1` the CHT activity remaining % of control (stronger effect = lower value) was 61.1% (active). In the case of `COc1ccccc1N1CCN(C(CNC(=O)Oc2ccccc2)c2cccnc2)CC1` (stereo not drawn), the CHT activity remaining % of control (stronger effect = lower value) is reported as “inactive”. With `C[N+]1(C)CCOC(O)(c2ccc(-c3ccc(C4(O)C[N+](C)(C)CCO4)cc3)cc2)C1` (stereo not drawn) the CHT activity remaining % of control (stronger effect = lower value) was 4.79% (active).
